This is a sample that favours compounds with a hit; in the whole collection about 21% have one here.
Shiga toxin inh: Shiga toxin inhibition. Vero cells, Shiga toxin protein synthesis inhibition reporter. inhibition, % at 38.7 µM. hit rate 9.2% among 290,000. AID 2315; in the data active = inhibition mostly above about 28%, no sharp cut-off; inactive = mostly below about 43%
Pf growth 96h: P. falciparum growth inhibition at 96 hours. Potency, µM (titrated, usually from 28.7 µM), usual class: inhibitors. P. falciparum luciferase reporter growth, 96 h. hit rate 6.9% among 320,000. AID 504834
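Compounds incubated with erythrocytes infected by luciferase-expressing P. falciparum (2% hematocrit, 0.05% parasitemia final) for 96 hours, 37 C in 5% CO2. Growth inhibition scored as decreased luciferase luminescence.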
Pf growth 48h: P. falciparum growth inhibition at 48 hours (one generation). P. falciparum luciferase growth in erythrocytes, 48 h. Potency, µM (doses to about 28.7 µM), most hits filed as inhibitors. hit rate 5.9% among 310,000
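Firefly luciferase activity from engineered P. falciparum reports growth; inhibitors lower the luminescent signal. Cultures contained 2% hematocrit erythrocytes at 0.1% final parasitemia.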
CHX counter: counter-screen hit for Shiga toxin inhibitors, cycloheximide; hit rate 12% among 300,000; cell reporter, cycloheximide protein synthesis inhibition counterscreen; max response, %; in the data active = max response mostly above about 13%, no sharp cut-off; inactive = mostly below about 14%; also: read at 38.3 µM for the half of the compounds with a filed dose
HCV inh: inhibitors of hepatitis C virus infection; hit rate 3.4% among 340,000; Huh7.5.1 HCVcc-Cre infection, luciferase reporter, 44 h; AID 651820; Potency, µM (doses to about 41.8 µM), hits mostly inhibitors
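After 44 h co-culture of compound, cells and HCVcc-Cre (~0.5 moi), substrate is added for 15 min at room temperature and luciferase measured over 15 sec. Cells were seeded at 1,000/well and pre-cultured 4 h.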
AMA1 RON2 block: inhibitors of Plasmodium falciparum AMA1-RON2 interaction | AlphaScreen AMA1-biotinylated RON2 peptide binding | Potency, µM (top dose mostly 58.2 µM), most hits filed as inhibitors | hit rate 0.2% among 360,000; also: nearly all actives have a fitted effect of over 45% in size
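AMA1 (3D7) with his tag at 25 nM final met compounds first, then biotinylated RON2 peptide at 25 nM; detection used donor plus acceptor beads, 10 µg/mL apiece, read by AlphaScreen after 30 min at room temperature.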
Hits are given with their value; [ ] = another dose, or the depositor's remark. Unless noted, calls follow the shape of the dose curve; as a rule, active = well fitted curve in the direction sought with a large enough effect; inconclusive = small, poorly fitted or top-dose-only effect, or another doubt; inactive = no such curve, though single readings can be large; an effect the other way counts as inactive or inconclusive.

COc1ccc(NCc2cccnc2)cc1 was read as Shiga toxin inh inactive, Pf growth 96h inactive, Pf growth 48h inactive, CHX counter inactive, HCV inh inactive and AMA1 RON2 block inactive.
O=C1CC(c2ccc(Cl)cc2)CC(O)=C1C=NCCO (configuration not stated) was read as Shiga toxin inh inactive, Pf growth 96h inactive, Pf growth 48h inactive, CHX counter inactive, HCV inh inactive and AMA1 RON2 block inactive.
Cc1sc2ncnc(Sc3nnnn3-c3ccccc3)c2c1C was read as Shiga toxin inh inactive, Pf growth 96h inactive, Pf growth 48h 4.65µM, CHX counter inactive, HCV inh inconclusive and AMA1 RON2 block inactive.
For Cc1ccc(C)c(N2CCN(C(=S)Nc3ccc4nc(N5CCN(C)CC5)cc(C)c4c3)CC2)c1 the results were Shiga toxin inh inactive, Pf growth 96h inactive, Pf growth 48h 10.4µM, CHX counter inactive, HCV inh 2.51µM and AMA1 RON2 block inactive.
For Cc1ccc(NC(=O)CN(C)C(=O)COC(=O)c2ccc(Cl)cc2O)cc1 the results were Pf growth 96h inactive, Pf growth 48h inactive, HCV inh inactive and AMA1 RON2 block inactive.
`O=C(CSCc1ccc(F)cc1)Nc1ccccc1` gave Shiga toxin inh 53, Pf growth 96h inactive, Pf growth 48h inactive, CHX counter 30, HCV inh inactive and AMA1 RON2 block inactive.
Screening CCCCCCn1c(=O)n2n(c1=O)[C@@H]1CN(S(=O)(=O)c3ccc(C)cc3)C[C@]1(O)[C@@H](OC(=O)NCc1ccccc1)C2 returned AMA1 RON2 block inactive.
Screening COc1ccc2oc(=Nc3cccc(F)c3)c(C(N)=O)cc2c1 returned Shiga toxin inh 73, Pf growth 96h inactive, Pf growth 48h inactive, CHX counter 34, HCV inh inconclusive and AMA1 RON2 block inactive.
`COc1ccc2oc(=N)c(C(=O)Nc3ccc(F)cc3)cc2c1` gave Shiga toxin inh inactive, Pf growth 96h inconclusive, Pf growth 48h inactive, CHX counter inactive, HCV inh inactive and AMA1 RON2 block inactive.
For CCc1nnc(NC(=O)COC(=O)c2cc(OC)cc(OC)c2)s1 the results were HCV inh inactive and AMA1 RON2 block inactive.
Cc1ccc(CN2CCN(C/C(Cl)=C/c3ccccc3)CC2CCO)o1 (configuration not stated) was read as Shiga toxin inh inactive, Pf growth 96h inactive, Pf growth 48h inactive, CHX counter inactive, HCV inh inactive and AMA1 RON2 block inactive.
NC(c1csc(Nc2ccc(C(=O)c3ccccc3)cc2)n1)c1ccccc1Cl (configuration not stated) was read as AMA1 RON2 block inactive.
`CCN1C(=O)/C(=C\N2CCCc3ccccc32)SC1=S` gave Shiga toxin inh inactive, Pf growth 48h inactive, CHX counter inactive, HCV inh inconclusive and AMA1 RON2 block inactive.
`CN(C)S(=O)(=O)c1cccc(N2C(=O)CC3(CCCCC3)CC2=O)c1` gave Shiga toxin inh inactive, Pf growth 96h inactive, Pf growth 48h inactive, CHX counter inactive, HCV inh inconclusive and AMA1 RON2 block inactive.
For Cn1ccc(-c2ccccc2)n1 the results were Shiga toxin inh inactive, Pf growth 96h 1.7µM, Pf growth 48h inactive, CHX counter 19, HCV inh inactive and AMA1 RON2 block inactive.
Screening O=C(CSc1nnc(-c2ccc(Cl)cc2)o1)N1CCOCC1 returned Shiga toxin inh 81.1, Pf growth 96h inactive, Pf growth 48h inactive, CHX counter 53.1, HCV inh inactive and AMA1 RON2 block inactive.
`CN(C)CCC=C1c2ccccc2C=Cc2ccccc21` gave Pf growth 96h inconclusive, Pf growth 48h 12µM, HCV inh 32µM and AMA1 RON2 block inactive.
Cc1cc(N2CCOCC2)ccc1/C=C1\C(=O)NC(=O)N(c2ccccc2)C1=O was read as Shiga toxin inh inactive, Pf growth 96h inactive, Pf growth 48h inactive, CHX counter inactive, HCV inh inactive and AMA1 RON2 block inactive.
`CCn1c(SCc2ccc(C(=O)Nc3nccs3)cc2)nnc1-c1ccc(NC(C)=O)cc1` gave Shiga toxin inh inactive, Pf growth 96h 13µM, Pf growth 48h inconclusive, CHX counter inactive, HCV inh inactive and AMA1 RON2 block inactive.
